Compound activity (PubChem BioAssay)
An excerpt weighted towards active compounds, which were near 10% of everything screened.
MCF10A rerep = induces DNA re-replication in MCF 10a normal breast cells; MCF 10A DNA re-replication, Hoechst nuclear intensity, 48 h; Potency, µM (titrated, usually from 46.1 µM), inactives show at the top dose activity, positive = re-replication, actives largely listed as activators; hit rate 2.9% among 350,000; AID 624296; further: % of control where 0% means no effect; nearly all actives have a fitted effect of over 50% in size
KB-V1 cytotox = kills drug-selected multidrug resistant KB-V1 cells. hit rate 3.4% among 400,000. AID 1347076. Potency, µM (series often up to 46.1 µM), hits mostly cytotoxic. KB-V1 MDR cells viability, CellTiter-Glo, 72 h; further: on the % scale 0 is the no-effect control and ±100 the full control effect; nearly all actives have a fitted effect of over 60% in size
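Potencies derive from concentration-effect curves fitted to normalized luminescence (CellTiter-Glo) of KB-V1 cells treated for 72 h at 37 degrees C in phenol-red-free DMEM containing 10% FBS.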
KB-3-1 tox = kills parental KB-3-1 adenocarcinoma cells; KB-3-1 viability, CellTiter-Glo ATP luminescence, 72 h; Potency, µM (series often up to 46.1 µM), usual class: cytotoxic; hit rate 1.4% among 400,000; further: on the % scale 0 is the no-effect control and ±100 the full control effect; nearly all actives have a fitted effect of over 60% in size
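Viability of parental KB-3-1 cells, measured by CellTiter-Glo luminescence, followed a 72 h incubation at 37 °C with pinned compounds in phenol-red-free DMEM containing 10% FBS.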
RORg inh = blocks mouse ROR gamma transcriptional activity; P51450; Drosophila S2 Gal4-RORgamma UAS-luciferase reporter, 20 h; Potency, µM (highest dose often 53.6 µM), for the others: top-dose activity change, negative = inhibition, most hits filed as inhibitors; hit rate 5.4% among 310,000; further: on the % scale 0 is the no-effect control and ±100 the full control effect; nearly all actives have a fitted effect of over 60% in size
Target sequence (P51450 whole entry, looked up, the tested form may be a part): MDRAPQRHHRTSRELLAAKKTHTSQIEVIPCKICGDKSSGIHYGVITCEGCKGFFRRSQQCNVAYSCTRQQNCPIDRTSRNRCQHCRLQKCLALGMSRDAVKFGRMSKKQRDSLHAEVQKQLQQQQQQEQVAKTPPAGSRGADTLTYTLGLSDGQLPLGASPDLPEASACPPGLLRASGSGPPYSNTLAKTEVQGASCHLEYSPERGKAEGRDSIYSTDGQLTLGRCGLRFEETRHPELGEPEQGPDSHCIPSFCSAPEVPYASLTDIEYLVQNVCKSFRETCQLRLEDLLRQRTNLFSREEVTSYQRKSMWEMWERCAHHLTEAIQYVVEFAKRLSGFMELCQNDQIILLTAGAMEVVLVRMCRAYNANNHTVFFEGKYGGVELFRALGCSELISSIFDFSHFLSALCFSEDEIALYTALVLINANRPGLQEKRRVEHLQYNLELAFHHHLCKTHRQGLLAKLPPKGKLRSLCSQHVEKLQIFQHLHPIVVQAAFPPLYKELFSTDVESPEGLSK
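Luciferase reporter read in Schneider cells carrying Gal4-RORγ (mouse) and UAS-Photinus luciferase; cells given compound 1 h before 700 uM copper sulfate induction, then incubated 20 h at ambient temperature.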
SW480 rerep = DNA re-replication induction in SW480 cells; Potency, µM (series often up to 46.1 µM), inactives show at the top dose re-replication activation, hits mostly activators; SW480 DNA re-replication, Hoechst DNA content imaging, 48 h; hit rate 1.8% among 340,000; further: % of control where 0% means no effect; nearly all actives have a fitted effect of over 55% in size
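Image-based DNA-content assay: after two days of treatment, nuclei were labelled with the DNA dye Hoechst and imaged, and hits were compounds raising the count of nuclei showing high fluorescence intensity.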
Gal4-VP16 FLuc = Gal4-VP16 reporter inhibition counter-screen | hit rate 3.5% among 310,000 | Drosophila S2 Gal4-VP16 UAS-luciferase, luminescence, 20 h | Potency, µM (series often up to 53.6 µM), for the others: top-dose activity, negative = inhibition, hits mostly inhibitors;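 further: Gal4-VP16 expression switched on by copper sulfate through the metallothionein promoter; on the % scale 0 is the no-effect control and ±100 the full control effect; nearly all actives have a fitted effect of over 50% in size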
* marks the source's active call; other numbers are inactive results; i = inactive; u = inconclusive; x = not tested or not shown; ! = a repeat was not active; [ ] = dose if it differs, or a comment. The call rests on the fitted dose curve; in most records, active means well fitted curve in the direction sought with a large enough effect; inconclusive means small, poorly fitted or top-dose-only effect, or another doubt; inactive means no such curve, though single readings can be large; an effect the other way counts as inactive or inconclusive. Potency means the concentration at half of the fitted maximal effect.

SMILES	MCF10A rerep	KB-V1 cytotox	KB-3-1 tox	RORg inh	SW480 rerep	Gal4-VP16 FLuc
CCOC(=O)C1=C(C)C(c2ccccc2OC)NC(=O)N1 (stereo unspecified)	u	i	i	2%	1%	-5%
Cc1ccc(NC(=O)Cn2c(-c3ccc4c(c3)OCO4)cn(-c3ccccc3)c2=O)cc1	x	i	i	x	x	x
COc1cc(CC(=O)NCCCc2ccccc2)cc(OC)c1OC	-1%	u	i	1%	27%	12%
O=C(NCCCN1CCOCC1)C(=O)N/N=C/c1c2ccccc2cc2ccccc12	u	10µM*	5.8µM*	32%	23µM*	-5%
O=C1Cc2cc(S(=O)(=O)N3CCN(c4cccc(C(F)(F)F)c4)CC3)ccc2N1	x	i	i	x	x	x
Clc1ccc2nc(COc3ccccc3)[nH]c2c1	3.3µM*	i	u	36%	7.3µM*	17%
Cc1coc2c1C(=O)C(=O)c1c-2ccc2c1CCCC2(C)C	u	7.3µM*	6.5µM*	-31%	8%	-10%
COc1ccc(NCc2nc3ccccc3n2C)cc1	18%	i	i	u	-8%	-9%
O=C(Nc1ccc(OC(F)(F)F)cc1)c1cc2ccccn2n1	x	u	10µM*	x	x	x
Cc1ccc2ccc3ccc(C)nc3c2n1	u	i	i	0.25µM*	u	0.56µM*
COc1ccc(-c2nc3c(c(=O)n(C)c(=O)n3C)n2CC2CC(c3ccccc3)=NO2)cc1OC (stereo unspecified)	8%	5.8µM*	i	x	1%	x
CCOC(=O)C1=C(C)N(Cc2ccccc2)C(=O)NC1c1ccccc1OS(=O)(=O)c1ccccc1[N+](=O)[O-] (stereo unspecified)	13%	7.3µM*	u	x	u	x
COc1ccccc1CN(Cc1nc2ccccc2c(=O)[nH]1)C(=O)Nc1ccc(C)cc1	2%	21µM*	i	u	1%	1%
Cc1sc(-n2c(C)cc(/C=C3\SC(=S)NC3=O)c2C)c(C#N)c1C	-2%	i	u	u	8.2µM*	u
CC(C)(C)c1ccc(O)c(N=Cc2cc(Br)ccc2O)c1	17%	i	i	10µM*	7%	u
COC(=O)C/C=C\[C@H](C)[C@@H](OC)c1ccccc1Br	x	x	x	-2%[10 µM]	x	-3%[10 µM]
COc1cc(CNc2ncnc3c2ncn3[C@H]2CN(Cc3ccncc3)C[C@@H](CO)O2)cc(OC)c1OC	x	i	i	x	x	x
CCOc1ccc(-c2cc(NC(=O)Nc3ccc(Cl)cc3)c(C(=O)OC)s2)cc1	x	i	u	x	x	x
CNc1c2cccc(C)c2nc2c(C(=O)NCCN(C)C)cccc12	-11%	u	0.29µM*	x	u	x
CC(=O)OCC(NC(=O)C1CCCN1C(=O)OC(C)(C)C)C1OC(n2cc(F)c(=O)[nH]c2=O)C(OC(C)=O)C1OC(C)=O (stereo unspecified)	x	x	x	-7%	x	-3%
COc1cccc(/C=N/NC(=O)c2cc3c(OC)cccc3[nH]2)c1O	0%	u	u	0.79µM*	9.2µM*	2.2µM*
Cc1cc(C)c(C)c(OCCCn2ccnc2)c1	-1%	i	i	16µM*	-7%	-10%
Cc1ccc(NC(=S)N(C)Cc2cn(C)c3ccccc23)cc1	u	21µM*	i	-27%[10 µM]	-2%	u
COc1cc(OC)c(C#N)c(S(=O)(=O)Cc2ccccc2)c1	2%	i	i	3%	-7%	0%
O=C(Cc1ccc(OCCc2ccccc2)cc1)NO	x	u	i	x	x	x
SMILES	MCF10A rerep	KB-V1 cytotox	KB-3-1 tox	RORg inh	SW480 rerep	Gal4-VP16 FLuc
O=C(N/N=C/c1cc(Br)ccc1O)c1cccc(N2CCCC2=O)c1	22%	i	u	1µM*	x	5.6µM*
COc1ccc(S(=O)(=O)N(CC(=O)N/N=C/c2cccs2)c2ccc(C)cc2)cc1OC	6%	i	i	18%	-1%	-4%
O=C(NNc1ncc(C(F)(F)F)cc1Cl)c1ccc(Cl)c(Cl)c1	-4%	i	i	11µM*	-17%	u
C=C/C(=C\C)C[C@@H](CC(=O)N[C@@H](CCC(=O)O)CC(=O)O)NC(=O)[C@@H]1CNCC[C@H]1NC(=O)C[C@@H](NC(=O)C[C@H](Cc1ccccc1)NC(=O)[C@@H]1CCCC[C@H]1N)C(C)C	x	x	x	4%	x	-3%
S=c1[nH]nc(COc2ccccc2)n1-c1ccc(Cl)cc1	2%	i	i	x	29%	x
CC(=O)Nc1ccc(N2C(C(C)=O)=NN(c3ccc(Cl)cc3)C2c2sccc2C)cc1 (stereo unspecified)	23µM*	u	i	u	u	u
CC(C)(C)N1C(=O)[C@@H]2[C@H]3C(=CC[C@H]2C1=O)C(=O)[C@H]1O[C@H]1[C@H]3O	x	x	x	1.4µM*	x	u
COc1cc(NC(=S)N2CCC(C(O)(c3ccccc3)c3ccccc3)CC2)cc(OC)c1	u	i	i	14µM*	2%	u
CNc1nc(N)c([N+](=O)[O-])c(Nc2cccc(F)c2)n1	-1%	i	i	26%	18µM*	-1%
CCN(CC(=O)Nc1ccc2c(c1)OCCO2)CC(=O)Nc1ccccc1C(F)(F)F	6%	12µM*	i	x	-5%	x
Cc1c(C(=O)O)[nH]c2c1C(=O)CC(c1ccc(C(C)(C)C)cc1)C2 (stereo unspecified)	1%	i	i	2%	-5%	-3%
COc1ccccc1NC(=O)N(C)C[C@@H]1OCc2cnnn2CCCC(=O)N([C@H](C)CO)C[C@H]1C	x	i	i	x	x	x
COCc1nnc(NC(=O)c2ccc(S(=O)(=O)N3CCCc4ccccc43)cc2)o1	16µM*	u	u	0.63µM*	u	3.5µM*
